The results in this text go back to PubChem BioAssay (NCI).

What all share (experiment): NCI-60 one-dose screen, 48 h (100 = growth as untreated, 0 = no growth, -100 = all killed)
Holding throughout (conditions): 10 µM unless noted

The subject of assay [1] is NCI-H23 lung.
Assay [2] relates to NCI-H226 lung.
In assay [3] the test system is NCI-H322M lung.
Assay [4] deals with HOP-62 NSCLC.
Assay [5] deals with NCI-H460 lung.
Assay [6] has as its system HOP-92 NSCLC.
In assay [7] the test system is A549/ATCC NSCLC.
The subject of assay [8] is 786-0 renal.
Assay [9] relates to COLO 205 colon.
Assay [10] deals with DU-145 prostate.
The test system of assay [11] is K-562 leukemia.
The subject of assay [12] is MALME-3M melanoma.
The test system of assay [13] is MDA-MB-231 breast.
Assay [14] has as its system RXF 393 renal.
Assay [15] deals with SF-268 CNS.
In assay [16] the test system is SF-295 CNS.
The test system of assay [17] is SF-539 CNS.
In assay [18] the test system is UACC-257 melanoma.
Assay [19] has as its system M14 melanoma.
Assay [20] concerns NCI-H522 lung.

Structures are written as SMILES. Where “and” joins values, the source holds several entries; their conditions need not be identical. Identical values can stand only once. The panel holds about 83,000 compounds, 20% with a hit somewhere; the sample as a whole holds those more often.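 Percent growth is the endpoint: 0 to 100 indicates growth inhibition (40 means 60% inhibition), 0 means no net growth, and negative values indicate cell death.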 Calls of active or inactive are those of the source. The calls were made as follows: active = growth percent below 10; inactive = the rest.

For `CC(=O)c1cc2ccccc2o1`, the growth in [1] was 97.9% (inactive); in assay [2], 107% (inactive); in [3], 110% (inactive); in [4] it was 99.7% (inactive); in assay [5], 108% (inactive); in assay [6] it was 106% (inactive). For the same compound, the growth is 104% (inactive) in [7]; 94.1% (inactive) in assay [8]; 114% (inactive) in [9]; 112% (inactive) in assay [10]; 97.9% (inactive) in assay [11]; 107% (inactive) in assay [12]. Moreover, the growth was 99.9% (inactive) in assay [13]; 119% (inactive) in [14]; 106% (inactive) in assay [15]; 103% (inactive) in assay [16]; 89% (inactive) in assay [17]; 114% (inactive) in [18]. In [19], the growth is 99.5% (inactive).
Turning to `CSc1nc(N)c(N)c(N)n1`, the growth in assay [1] is 97.9% (inactive); in assay [2] it was 91.9% (inactive); in assay [3], 106% (inactive); in [4] it was 92.6% (inactive); in [5] it was 104% (inactive); in assay [6] it was 86.6% (inactive). Further, the growth in assay [8] is 109% (inactive); in assay [9] it was 117% (inactive); in [10], 106% (inactive); in assay [11], 101% (inactive); in assay [12], 96.6% (inactive); in assay [13] it was 97.6% (inactive). In addition, the growth in assay [14] was 115% (inactive); in [15], 107% (inactive); in assay [16], 108% (inactive); in assay [17] it was 103% (inactive); in [18], 96.9% (inactive); in assay [19], 102% (inactive).
Consider `O=C1c2ccccc2C(c2ccccc2)C1c1ccccc1` (stereo unspecified), for which the growth was 91% (inactive) in assay [1]; 101% (inactive) in [2]; 92.5% (inactive) in assay [3]; 98.6% (inactive) in [4]; 95.8% (inactive) in [5]; 80.2% (inactive) in assay [6]. Further, the growth in [7] was 91.3% (inactive); in [8], 107% (inactive); in [9], 101% (inactive); in assay [10], 104% (inactive); in [11], 77.2% (inactive); in [12], 99.5% (inactive). Moreover, the growth in assay [13] was 89.1% (inactive); in assay [14] it was 102% (inactive); in [15], 97.9% (inactive); in assay [16], 94.8% (inactive); in [17] it was 101% (inactive); in [18], 96.3% (inactive). In addition, the growth in assay [19] was 97.7% (inactive).
Take `O=C(O)c1ccc2c3ccc(C(=O)O)c4c(C(=O)O)ccc(c5ccc(C(=O)O)c1c25)c43`: the growth was 87.8% (inactive) in [1]; 92.2% (inactive) in assay [2]; 100% (inactive) in assay [3]; 92.4% (inactive) in assay [4]; 96.5% (inactive) in [5]; 112% (inactive) in assay [6]. For the same compound, the growth in assay [7] is 92.1% (inactive); in [8], 107% (inactive); in assay [9], 104% (inactive); in assay [10], 112% (inactive); in assay [11], 113% (inactive); in assay [12], 86.7% (inactive). Also, the growth was 88.2% (inactive) in [13]; 100% (inactive) in assay [14]; 105% (inactive) in assay [15]; 84.5% (inactive) in assay [16]; 94.2% (inactive) in assay [17]; -14.6% (active) in [18]. In addition, in assay [19], the growth was 107% (inactive).
With `CC(C)(C)OC(=O)NCCc1ccc(N)cc1`, the growth was 104% (inactive) in assay [1]; 94.9% (inactive) in assay [2]; 103% (inactive) in assay [3]; 96.1% (inactive) in assay [4]; 97.4% (inactive) in [5]; 88.4% (inactive) in assay [6]. The growth was 91% (inactive) in [7]; 100% (inactive) in assay [8]; 110% (inactive) in assay [9]; 103% (inactive) in assay [10]; 101% (inactive) in [11]; 95.8% (inactive) in [12]. The growth in [13] was 85.6% (inactive); in [14] it was 115% (inactive); in [15], 96.3% (inactive); in assay [16], 99.2% (inactive); in [17], 107% (inactive); in [18] it was 98.2% (inactive). For the same compound, the growth in assay [19] was 104% (inactive).
With `O=C(O)C1CSCN1` (stereo unspecified), the growth is 113% (inactive) and 101% (inactive) in assay [1]; 113% (inactive) and 98.5% (inactive) in assay [2]; 93.9% (inactive) and 74.4% (inactive) in assay [3]; 99.8% (inactive) and 96.2% (inactive) in assay [4]; 125% (inactive) and 103% (inactive) in assay [5]; 99.7% (inactive) and 96.1% (inactive) in [20]. The growth in [7] is 97.7% (inactive) and 111% (inactive); in assay [8] it was 90.2% (inactive) and 101% (inactive); in [9], 103% (inactive) and 104% (inactive); in assay [10], 116% (inactive) and 127% (inactive); in assay [11] it was 93.5% (inactive) and 95.2% (inactive); in assay [12], 94.1% (inactive). For the same compound, the growth in assay [13] is 107% (inactive) and 112% (inactive); in assay [14], 123% (inactive); in assay [15], 117% (inactive) and 104% (inactive); in assay [16], 104% (inactive) and 108% (inactive); in assay [17], 121% (inactive) and 93.4% (inactive); in assay [18] it was 106% (inactive) and 91.6% (inactive). Further, the growth in assay [19] is 108% (inactive) and 99.8% (inactive).
In the case of `CS(=O)(=O)OCC1NC(=O)C(COS(C)(=O)=O)NC1=O` (stereo unspecified), the growth in assay [1] is 84% (inactive) and 88.5% (inactive); in [2] it was 96.2% (inactive) and 99.2% (inactive); in assay [3], 98.8% (inactive) and 103% (inactive); in [4], 106% (inactive) and 118% (inactive); in assay [5] it was 102% (inactive) and 95.9% (inactive); in [6] it was 96.4% (inactive) and 104% (inactive). The growth in assay [7] was 78.3% (inactive) and 96.4% (inactive); in [8], 97.8% (inactive) and 99.1% (inactive); in [9] it was 128% (inactive) and 135% (inactive); in [10], 111% (inactive) and 102% (inactive); in assay [11], 81.6% (inactive) and 104% (inactive); in assay [12], 98.1% (inactive) and 103% (inactive). In addition, the growth in assay [13] was 108% (inactive) and 104% (inactive); in assay [14], 83.2% (inactive) and 100% (inactive); in assay [15], 113% (inactive) and 60.2% (inactive); in assay [16] it was 133% (inactive) and 102% (inactive); in assay [17], 106% (inactive) and 97.9% (inactive); in [18], 75.5% (inactive) and 116% (inactive). For the same compound, in assay [19], the growth is 91.8% (inactive) and 93.5% (inactive).
In the case of `CC(=O)Oc1cc(C(C)C)c(OCCN(C)C)cc1C`, the growth is 99.8% (inactive) and 105% (inactive) in assay [1]; 120% (inactive) and 103% (inactive) in [2]; 102% (inactive) and 105% (inactive) in assay [3]; 110% (inactive) and 97.1% (inactive) in assay [4]; 115% (inactive) and 103% (inactive) in assay [5]; 107% (inactive) in assay [6]. The growth in [7] was -83.3% (active) and 99.8% (inactive); in [8], 99.6% (inactive) and 104% (inactive); in [9] it was 114% (inactive) and 108% (inactive); in assay [10], 124% (inactive) and 118% (inactive); in assay [11] it was 115% (inactive) and 124% (inactive); in assay [12], 97.5% (inactive) and 106% (inactive). For the same compound, the growth in assay [13] was 103% (inactive) and 112% (inactive); in assay [14], 112% (inactive) and 101% (inactive); in assay [15] it was 112% (inactive) and 109% (inactive); in assay [16], 103% (inactive) and 92% (inactive); in assay [17], 112% (inactive) and 99.6% (inactive); in assay [18] it was -91.1% (active) and 97.5% (inactive). For the same compound, in [19], the growth is 99.8% (inactive).
Regarding `C/C=C(/C(=O)NC(N)=O)C(C)C`, the growth in assay [1] was 104% (inactive); in assay [2] it was 116% (inactive); in assay [3] it was 109% (inactive); in assay [4], 111% (inactive); in [5], 100% (inactive); in [6], 94.5% (inactive). Moreover, the growth in [7] is 97.7% (inactive); in assay [8], 96.9% (inactive); in assay [9] it was 97.5% (inactive); in assay [10], 105% (inactive); in assay [11], 109% (inactive); in assay [12], 106% (inactive). Moreover, the growth is 114% (inactive) in assay [13]; 171% (inactive) in [14]; 87.2% (inactive) in assay [15]; 108% (inactive) in [16]; 115% (inactive) in assay [17]; 104% (inactive) in assay [18]. The growth in assay [19] was 93.9% (inactive).
In the case of `COC(=O)c1nc(N)nc(C(=O)OC)c1C(=O)c1ccc(F)cc1`, the growth was 105% (inactive) in assay [1]; 110% (inactive) in [2]; 108% (inactive) in assay [3]; 113% (inactive) in [4]; 117% (inactive) in [5]; 101% (inactive) in assay [6]. The growth in assay [20] is 103% (inactive); in assay [8], 108% (inactive); in assay [9], 117% (inactive); in [10], 111% (inactive); in assay [11] it was 109% (inactive); in assay [12], 104% (inactive). Moreover, the growth in [13] is 103% (inactive); in assay [14], 104% (inactive); in [15], 103% (inactive); in assay [16], 101% (inactive); in assay [17], 103% (inactive); in assay [18], 110% (inactive). The growth in assay [19] is 108% (inactive).
Consider `CCOC(=N)c1ccc(C(=N)OCC)cc1`, for which the growth is 101% (inactive) in assay [1]; 100% (inactive) in assay [2]; 113% (inactive) in assay [3]; 111% (inactive) in assay [5]; 93% (inactive) in assay [6]; 99.7% (inactive) in [7]. The growth in assay [8] is 86.8% (inactive); in assay [9], 103% (inactive); in assay [10] it was 103% (inactive); in assay [11], 98.7% (inactive); in [12], 106% (inactive); in assay [13], 96.3% (inactive). Further, the growth was 112% (inactive) in assay [14]; 98.4% (inactive) in assay [15]; 91.6% (inactive) in assay [16]; 98.1% (inactive) in [17]; 102% (inactive) in assay [18]; 104% (inactive) in assay [19].
Take `Cc1cc(-c2ccc(N=Nc3c(C)nn(-c4ccc(S(=O)(=O)O)cc4)c3O)c(C)c2)ccc1N=Nc1ccc(O)c(C(=O)O)c1`: the growth in [1] was 99.1% (inactive); in assay [2] it was 82.2% (inactive); in assay [3] it was 107% (inactive); in assay [5] it was 109% (inactive); in assay [6], 109% (inactive); in [20] it was 87.9% (inactive). For the same compound, the growth in assay [7] was 104% (inactive); in assay [8], 103% (inactive); in assay [9], 94% (inactive); in assay [10] it was 108% (inactive); in assay [11], 104% (inactive); in assay [12] it was 111% (inactive). The growth in assay [13] was 97.2% (inactive); in assay [14] it was 113% (inactive); in assay [15], 97.6% (inactive); in [16], 93.4% (inactive); in [17], 101% (inactive); in assay [18], 101% (inactive). For the same compound, in [19], the growth is 107% (inactive).
